An excerpt weighted towards active compounds, which were near 1.7% of everything screened.
HEK293 tox – cytotoxicity counter-screen for GLP-1 receptor inverse agonists; 0.13% of 410,000 active; HEK293 cAMP-luciferase reporter cells, luminescence, 24 h; AID 624418; Potency, µM (top dose mostly 38.3 µM), for the others: top-dose activity change, negative = inhibition, usual class: inhibitors;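 further: loss of luciferase light is scored as toxicity; on the % scale 0 is the no-effect control and ±100 the full control effect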
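Here, cytotoxicity is scored as loss of luminescence. The MLSMR collection was tested on cells seeded in medium containing 10% Nu serum, with a 24 hr compound exposure preceded by 12 hours of culture.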
GLP-1R agonist – activates the human GLP-1 receptor; P43220; HEK293 GLP-1R CRE-luciferase, luminescence, 4-6 h; cells express a hypersensitive GLP-1R form; Potency, µM (doses to about 45.6 µM), for the others: top-dose activation, usual class: activators; 0.007% of 380,000 active; AID 624172; further: % of control where 0% means no effect
Target sequence (P43220 whole entry, looked up): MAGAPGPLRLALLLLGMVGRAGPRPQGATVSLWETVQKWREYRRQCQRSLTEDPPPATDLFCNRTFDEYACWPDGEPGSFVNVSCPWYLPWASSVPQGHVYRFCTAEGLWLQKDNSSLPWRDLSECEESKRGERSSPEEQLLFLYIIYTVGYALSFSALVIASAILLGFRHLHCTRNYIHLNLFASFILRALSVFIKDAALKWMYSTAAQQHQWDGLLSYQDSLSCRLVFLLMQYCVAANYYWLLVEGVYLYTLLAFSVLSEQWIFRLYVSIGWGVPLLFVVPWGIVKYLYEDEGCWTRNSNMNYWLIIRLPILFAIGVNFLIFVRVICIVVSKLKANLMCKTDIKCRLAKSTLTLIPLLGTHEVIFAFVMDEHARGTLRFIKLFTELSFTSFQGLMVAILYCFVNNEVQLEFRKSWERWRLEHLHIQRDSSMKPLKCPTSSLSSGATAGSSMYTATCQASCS
PTHR1 agonist – agonists of human PTHR1 parathyroid hormone receptor; 0.075% of 410,000 active; HEK293 GP2 PTHR1 cells, GloSensor cAMP luminescence, 1 h; AID 743266; Potency, µM (highest dose often 115 µM), inactives show at the top dose activation, most hits filed as activators; further: nearly all actives have a fitted effect of over 55% in size
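HEK-293-derived GP2 cells expressing PTHR1 and a GloSensor cAMP reporter, 3,000/well, plated overnight, given luciferin plus IBMX (each 0.5 mM as added) for 1 h at 37 °C, then compound for 1 h at 37 °C. Luminescence was read after 15 min at room temperature.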
GLP-1R inv ag – acts as inverse agonist at human GLP-1 receptor. P43220. HEK293 GLP-1R CRE-luciferase, luminescence, 24 h; GLP-1R form is constitutively active. Potency, µM (highest dose often 38.3 µM), for the others: at the top dose activity change, negative = inhibition, hits mostly inhibitors. 1.6% of 410,000 active. AID 624417; further: on the % scale 0 is the no-effect control and ±100 the full control effect; nearly all actives have a fitted effect of over 55% in size
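HEK293 cells stably co-expressing constitutively active GLP-1R and a cAMP-responsive luciferase reporter were seeded in DMEM with 10% Nu serum, given compounds after 12 h, and incubated 24 h at 37 deg C. Luminescence was then read.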
An asterisk follows results filed as active; i = inactive; ? = inconclusive; . = not tested or not shown; [ ] = another dose, or the depositor's remark. The call rests on the fitted dose curve; in most records, active means well fitted curve in the direction sought with a large enough effect; inconclusive means small, poorly fitted or top-dose-only effect, or another doubt; inactive means no such curve, though single readings can be large; an effect the other way counts as inactive or inconclusive. Potency means the concentration at half of the fitted maximal effect.

SMILES | HEK293 tox | GLP-1R agonist | PTHR1 agonist | GLP-1R inv ag
COc1ccc(N(Cc2cccs2)C(=O)COc2cccc(Cl)c2)cc1 | 2.1% | . | i | 14.1µM*
FC(F)(F)c1ccc(Oc2ccc3ccccc3c2Br)nc1 | 20.3% | 9.8% | -38.0% | 10µM*
CCOC(=O)c1ccc(NC(=O)Nc2ccc(F)cc2)cc1 | ? | -5.9% | -23.8% | 4.47µM*
O=C(c1ccc(OC2CCN(Cc3ccccc3OC(F)F)CC2)cc1)N1CCCC1 | -16.5% | -0.7% | i | 3.16µM*
O=C1Nc2cc(C(=O)NCCCN3CCOCC3)ccc2S/C1=C/c1cccc(Cl)c1 | 4.0% | -0.4% | i | -4.3%
CCOc1ccccc1NC(=O)CN(CCc1ccccc1)S(=O)(=O)c1ccc(C)cc1 | 0.0% | . | i | 10µM*
CC(C)c1ccc(NC(=O)[C@H](Cc2c[nH]c3ccccc23)NC(=O)[C@@H]2Cc3ccccc3CN2)cc1 | -16.4% | 0.4% | i | ?
CCCN1CCN(CCCNC(=S)Nc2ccc3nc(N4CCN(CC)CC4)cc(C)c3c2)CC1 | ? | 3.9% | ? | ?
COC(=O)c1ccc(C2c3[nH]c4ccccc4c3C[C@H]3C(=O)N(C4CCN(Cc5ccccc5)CC4)CC(=O)N23)cc1 (some centres not stated) | -13.5% | -1.3% | ? | 10µM*
CN(C)c1ccc(/C=C2/C[N+](C)(C)C/C(=C/c3ccc(N(C)C)cc3)C2=O)cc1 | 8.91µM* | -3.2% | i | 24.7%
CCOc1cc(/C=N/N=C/c2ccc(O)c(OCC)c2)ccc1O | -24.0% | 15.4% | i | 4.9%
CNCCC=C1c2ccccc2CCc2ccccc21 | -18.1% | 11.3% | -5.3% | 6.31µM*
CC1CC(C)CN(S(=O)(=O)c2ccc(C(C)(C)C)cc2)C1 (configuration not stated) | 3.7% | 7.7% | -37.6% | 2µM*
O=C(CC(C(=O)c1ccccc1)c1ccccc1)c1ccccc1 (configuration not stated) | 8.5% | 1.7% | -7.2% | 10µM*
CCCCCCCCCCCCCCCCn1cc[n+](CC(C)=O)c1 | ? | -1.0% | -20.9% | 4.47µM*
CC(=O)C1=C(O)C(=O)N(c2cc(C(C)(C)C)on2)C1c1ccc(Br)cc1 (configuration not stated) | 0.0% | 2.9% | -59.8% | 8.91µM*
CCC(=O)N(C1=C(NC(C)C)C(=O)c2ccccc2C1=O)C(C)C | -17.9% | -0.3% | -35.9% | 9.1%
Cc1ccc2nc(-c3ccc(NC(=O)CNC4CC4)cc3)sc2c1 | 4.2% | -5.5% | -90.9% | 12.6µM*
COc1cnc(SCc2c(Cl)cccc2Cl)nc1Cl | 1.6% | 10.1% | i | 0.9%
O=C(c1ccc2c(c1)CCC2)N1CCN(Cc2c(F)cccc2Cl)CC1 | 1.9% | -7.4% | -17.3% | 10µM*
COc1ccc(C(=O)NCC(c2ccco2)N2CCc3ccccc3C2)c(OC)c1 (configuration not stated) | -5.0% | 3.1% | i | ?
Cc1ccc(S(=O)(=O)N2CCOCC2)cc1NC(=O)COc1cccc(Oc2ccccc2)c1 | 11.5% | -1.9% | i | 10µM*
O[C@H]1C[C@H](c2ccc(Cl)cc2)N(CC2CCCCC2)C[C@@H]1n1cc(C2CC2)nn1 | ? | -4.2% | -30.6% | 10µM*
Cn1nnnc1N=N/C(=N/Nc1ccccc1)c1ccccc1 | ? | -2.8% | 0.0% | ?
C(=N\Nc1nc2ccccc2[nH]1)/c1ccccn1 | 11.2µM* | -11.6% | -95.1% | ?
SMILES | HEK293 tox | GLP-1R agonist | PTHR1 agonist | GLP-1R inv ag
CC1=CC2=NC(=O)/C(=C\c3cccn3CCOc3cccc(C)c3)C(=N)N2O1 | -4.1% | 8.5% | -20.6% | 10µM*
C/C(=N\NC(=S)Nc1ccccc1C)c1ccc(O)cc1 | ? | 5.1% | -3.1% | 10µM*
O=C(COC(=O)c1cccc(O)c1)Nc1ccc(S(=O)(=O)N2CCOCC2)cc1 | -13.9% | -1.5% | -20.6% | -5.9%
CCc1ccccc1NC(=O)c1cc2nc(-c3ccc(Br)cc3)cc(C(F)(F)F)n2n1 | -28.0% | . | -11.9% | 6.0%
O=c1c2cnn(-c3ccccc3)c2nc(-c2cccs2)n1-c1cccc(Cl)c1 | -5.2% | 5.0% | -36.3% | 8.91µM*
CC1CC(NS(=O)(=O)c2cc3c4c(c2)CCN4C(=O)CC3)CC(C)(C)C1 (configuration not stated) | 2.2% | 7.9% | -20.2% | -19.2%
O=C(CCc1ccccc1)NC1(Cc2ccccc2)CCN(CCc2cccs2)C1=O (configuration not stated) | 12.1% | 19.3% | i | 10µM*
S=C(N/N=C/c1ccccc1Cl)Nc1ccccc1 | 3.98µM* | 11.7% | i | ?
CCOc1ccc(CCNC(=O)c2ccc3c(c2)c(C)c(C)n3C)cc1 | 1.1% | . | -6.9% | ?
CCCCC(=O)NC(c1ccco1)c1c(O)ccc2ccccc12 (configuration not stated) | -6.9% | -5.3% | -3.6%[57.5 µM] | 8.91µM*
Cc1ccccc1NC(=O)Cn1cc(S(=O)(=O)c2ccccc2)c(=O)c2ccccc21 | -5.2% | 0.5% | -16.5% | -4.5%
O=C(O)CCCC(=O)Nc1ccccc1SCCS(=O)(=O)c1ccc(Cl)cc1 | -1.6% | 1.4% | -12.4% | 0.1%
O=C(NC1CCCC1)C(c1ccco1)N1CCN(c2c(Cl)cncc2Cl)CC1 (configuration not stated) | -0.1% | . | -1.9% | 18.2%
COc1ccc(Br)cc1/C(C)=N/NC1=NCCN1 | -1.7% | -5.0% | -37.6% | 0.0%
Cc1ccc(N/N=C2\CCS(=O)(=O)c3sccc32)cc1 | -27.9% | 14.7% | -14.5% | 3.98µM*
COc1cccc(/C=C2\SC(=S)N(CCCC(=O)N(CCO)c3ccccc3)C2=O)c1 | -13.8% | 2.7% | i | 4.47µM*
O=C(OCc1nnc(-c2ccccc2)o1)c1cn(-c2ccccc2)nc1-c1ccccc1 | 6.8% | -0.9% | -19.5% | 12.6µM*
CCCNC(=O)C1(C)CCN(C(=O)c2ccc(C)c(F)c2)C1 (configuration not stated) | 7.5% | -4.0% | i | 24.8%
CC(C)/C=C1\CC/C(=C\c2ccc(N(C)C)cc2)C1=O | 17.7% | 9.1% | -43.6% | 12.1%
Cc1ccc(CSc2cn(CC(=O)N3CCCC3)c3ccccc23)cc1 | 0.7% | . | i | ?
CCCCN1C(=O)C(=O)NC[C@H]1Cc1cccc2ccccc12 | -7.7% | 5.3% | -10.5% | 3.5%
CCN1CCN(c2cc(C)c3cc(NC(=S)NCCCN4CCc5ccccc5C4)ccc3n2)CC1 | ? | 17.9% | i | ?
CCCC(=O)N1CCC1(C)C(=O)NCc1ccccc1SC (configuration not stated) | -0.4% | -1.2% | -12.4% | -21.0%
CC(C)c1ccc(NC(=O)C2CCCN2S(=O)(=O)c2ccc3nc(-c4ccccc4)[nH]c3c2)cc1 (configuration not stated) | -12.9% | . | -11.6% | 8.91µM*
Cc1ccc(Cl)cc1N1CCN(C(=O)c2ccc(CS(=O)Cc3ccc(Cl)cc3)o2)CC1 (configuration not stated) | -16.6% | -5.0% | -27.0% | 8.91µM*

Compound activity (PubChem)
